Assays:
Assay in all cases: DAPPL (digital affinity profiling via proximity ligation, sequencing); 10 mM Tris-HCl pH 7.5, 50 mM NaCl, 1 mM DTT, 4% glycerol, room temperature, 30 min; GST-TFs on glutathione beads, 16-mer random dsDNA library, 0.1% formaldehyde crosslink after washing; high values mean tight binding
Settings in all cases: protein: recombinant; tags: N-terminal GST; dsDNA, one strand shown
FEV = molecular target: T1, FEV (Homo sapiens, UniProt Q99581 1-238)
T1 sequence: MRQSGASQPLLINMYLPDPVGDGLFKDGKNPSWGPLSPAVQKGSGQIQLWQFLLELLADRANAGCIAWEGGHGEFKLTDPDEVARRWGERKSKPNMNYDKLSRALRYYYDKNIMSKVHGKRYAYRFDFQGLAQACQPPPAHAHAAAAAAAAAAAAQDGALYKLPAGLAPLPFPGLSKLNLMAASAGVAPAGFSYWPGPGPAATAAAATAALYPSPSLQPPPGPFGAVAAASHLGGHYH
In short: (§1)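 Yeast served to express human transcription factors as GST fusions, which were then captured on glutathione beads and labelled with DNA barcodes. Pooled with a tag-only sample, they were incubated with 200 nmole of a 16-mer random double-stranded DNA library for 30 min at room temperature in Tris/NaCl/DTT/glycerol buffer, washed, crosslinked with 0.1% formaldehyde, ligated by proximity, amplified by PCR and sequenced. Dividing each hexamer's read frequency for a factor by its frequency for the tag-only sample gives the binding signal.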

ETV5 = ETV5 (Homo sapiens, UniProt P41161 1-510)
In short: as §1

SPIC = molecular target: T2, SPIC (Homo sapiens, UniProt Q8N5J4 1-248)
T2 sequence: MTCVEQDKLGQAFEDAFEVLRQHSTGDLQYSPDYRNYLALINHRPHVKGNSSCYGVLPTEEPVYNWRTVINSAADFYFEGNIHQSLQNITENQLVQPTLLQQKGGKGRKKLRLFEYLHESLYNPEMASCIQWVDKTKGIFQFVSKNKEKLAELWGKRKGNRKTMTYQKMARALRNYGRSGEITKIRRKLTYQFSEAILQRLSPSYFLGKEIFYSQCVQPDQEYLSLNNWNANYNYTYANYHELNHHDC
In short: as §1

ELF4 = ELF4 (Homo sapiens, UniProt Q99607 1-663)
In short: as §1

ELK4 = molecular target: T3, ELK4 (Homo sapiens, UniProt P28324-2 1-405)
T3 sequence: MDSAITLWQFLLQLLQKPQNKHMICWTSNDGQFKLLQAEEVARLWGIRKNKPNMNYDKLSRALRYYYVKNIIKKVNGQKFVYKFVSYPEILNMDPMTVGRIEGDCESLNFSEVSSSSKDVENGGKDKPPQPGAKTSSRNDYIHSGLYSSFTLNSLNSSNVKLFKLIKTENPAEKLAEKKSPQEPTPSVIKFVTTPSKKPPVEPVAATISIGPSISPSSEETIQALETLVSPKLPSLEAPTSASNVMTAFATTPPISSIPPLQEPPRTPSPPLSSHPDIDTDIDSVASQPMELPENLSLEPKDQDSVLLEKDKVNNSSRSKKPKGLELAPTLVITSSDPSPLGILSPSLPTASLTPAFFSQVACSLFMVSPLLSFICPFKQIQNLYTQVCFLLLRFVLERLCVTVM
In short: as §1

ETV2 = molecular target: T4, ETV2 (Homo sapiens, UniProt O00321 1-342)
T4 sequence: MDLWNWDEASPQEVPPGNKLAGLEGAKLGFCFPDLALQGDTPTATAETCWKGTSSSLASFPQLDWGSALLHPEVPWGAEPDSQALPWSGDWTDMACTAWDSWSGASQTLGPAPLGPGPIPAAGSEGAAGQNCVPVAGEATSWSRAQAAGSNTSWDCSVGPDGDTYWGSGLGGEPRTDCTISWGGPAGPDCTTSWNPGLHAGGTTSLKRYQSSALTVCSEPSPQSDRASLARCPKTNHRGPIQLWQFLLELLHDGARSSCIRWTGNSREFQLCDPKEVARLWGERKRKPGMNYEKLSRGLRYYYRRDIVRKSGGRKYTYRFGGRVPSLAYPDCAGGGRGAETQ
In short: as §1

ELF3 = molecular target: T5, ELF3 (Homo sapiens, UniProt P78545 1-371)
T5 sequence: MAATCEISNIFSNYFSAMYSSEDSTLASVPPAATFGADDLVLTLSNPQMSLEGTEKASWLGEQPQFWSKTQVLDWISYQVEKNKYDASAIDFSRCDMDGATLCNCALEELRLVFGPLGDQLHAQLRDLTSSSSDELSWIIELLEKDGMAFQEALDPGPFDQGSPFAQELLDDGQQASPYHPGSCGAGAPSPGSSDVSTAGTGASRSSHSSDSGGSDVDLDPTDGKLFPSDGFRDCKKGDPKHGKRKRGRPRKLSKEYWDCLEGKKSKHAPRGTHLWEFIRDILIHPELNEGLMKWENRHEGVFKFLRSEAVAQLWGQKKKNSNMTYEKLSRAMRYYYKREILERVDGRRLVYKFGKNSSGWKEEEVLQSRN
In short: as §1

ETV1 = ETV1 (Homo sapiens, UniProt P50549 1-477)
In short: as §1

ETV3L = molecular target: T6, ETV3L (Homo sapiens, UniProt Q6ZN32 1-361)
T6 sequence: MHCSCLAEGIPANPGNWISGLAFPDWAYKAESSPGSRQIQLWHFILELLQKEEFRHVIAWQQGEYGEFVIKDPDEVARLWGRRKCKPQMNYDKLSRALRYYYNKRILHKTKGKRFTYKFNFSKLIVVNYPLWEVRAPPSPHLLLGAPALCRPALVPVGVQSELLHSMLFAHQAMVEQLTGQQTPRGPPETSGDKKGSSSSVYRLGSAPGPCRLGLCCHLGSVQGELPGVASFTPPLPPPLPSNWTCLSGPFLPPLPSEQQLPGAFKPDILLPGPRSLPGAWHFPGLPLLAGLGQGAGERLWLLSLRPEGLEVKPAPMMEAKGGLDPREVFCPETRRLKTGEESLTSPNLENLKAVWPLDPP
In short: as §1

ETS2 = molecular target: T7, ETS2 (Homo sapiens, UniProt P15036 1-469)
T7 sequence: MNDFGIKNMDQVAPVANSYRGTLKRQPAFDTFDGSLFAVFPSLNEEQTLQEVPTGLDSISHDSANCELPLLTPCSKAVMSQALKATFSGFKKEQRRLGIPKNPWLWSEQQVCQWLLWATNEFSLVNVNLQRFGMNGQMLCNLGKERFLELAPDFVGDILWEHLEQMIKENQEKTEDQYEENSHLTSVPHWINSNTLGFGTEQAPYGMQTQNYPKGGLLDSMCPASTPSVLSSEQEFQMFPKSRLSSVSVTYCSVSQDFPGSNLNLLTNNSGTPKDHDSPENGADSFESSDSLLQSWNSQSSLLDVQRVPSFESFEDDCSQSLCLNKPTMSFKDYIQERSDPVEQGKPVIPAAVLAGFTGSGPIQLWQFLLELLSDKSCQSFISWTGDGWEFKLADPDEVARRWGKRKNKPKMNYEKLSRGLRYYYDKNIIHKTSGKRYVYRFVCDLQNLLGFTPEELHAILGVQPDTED
In short: as §1

SPDEF = molecular target: T8, SPDEF (Homo sapiens, UniProt O95238 1-335)
T8 sequence: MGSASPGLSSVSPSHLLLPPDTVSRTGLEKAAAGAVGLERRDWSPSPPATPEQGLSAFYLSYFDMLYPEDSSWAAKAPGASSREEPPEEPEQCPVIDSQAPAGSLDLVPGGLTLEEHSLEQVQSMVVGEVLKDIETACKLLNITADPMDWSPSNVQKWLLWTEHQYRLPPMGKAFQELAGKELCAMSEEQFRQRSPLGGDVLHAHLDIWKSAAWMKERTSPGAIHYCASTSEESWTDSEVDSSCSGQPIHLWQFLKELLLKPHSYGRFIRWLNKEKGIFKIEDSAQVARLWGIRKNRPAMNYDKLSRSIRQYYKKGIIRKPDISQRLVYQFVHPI
In short: as §1

ETV7 = molecular target: T9, ETV7 (Homo sapiens, UniProt Q9Y603 1-341)
T9 sequence: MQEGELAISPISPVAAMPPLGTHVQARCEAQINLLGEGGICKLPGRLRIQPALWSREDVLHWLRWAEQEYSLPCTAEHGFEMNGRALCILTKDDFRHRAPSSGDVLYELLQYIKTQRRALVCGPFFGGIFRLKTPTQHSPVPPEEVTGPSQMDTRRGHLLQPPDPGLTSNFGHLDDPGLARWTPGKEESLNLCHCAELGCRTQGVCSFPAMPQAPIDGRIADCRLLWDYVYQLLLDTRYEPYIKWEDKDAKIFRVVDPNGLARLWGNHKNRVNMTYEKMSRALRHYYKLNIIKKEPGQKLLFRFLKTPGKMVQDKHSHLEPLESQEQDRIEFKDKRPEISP
In short: as §1

ELF5 = molecular target: T10, ELF5 (Homo sapiens, UniProt Q9UKW6-2 1-255)
T10 sequence: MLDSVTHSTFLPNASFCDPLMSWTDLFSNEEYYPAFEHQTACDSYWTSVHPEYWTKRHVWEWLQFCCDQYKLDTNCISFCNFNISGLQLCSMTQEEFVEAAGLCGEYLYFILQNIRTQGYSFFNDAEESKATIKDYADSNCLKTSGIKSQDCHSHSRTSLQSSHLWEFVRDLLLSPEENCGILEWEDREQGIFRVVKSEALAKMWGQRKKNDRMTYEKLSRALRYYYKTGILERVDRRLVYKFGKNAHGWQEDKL
In short: as §1

ETV3 = molecular target: T11, ETV3 (Homo sapiens, UniProt P41162-2 1-143)
T11 sequence: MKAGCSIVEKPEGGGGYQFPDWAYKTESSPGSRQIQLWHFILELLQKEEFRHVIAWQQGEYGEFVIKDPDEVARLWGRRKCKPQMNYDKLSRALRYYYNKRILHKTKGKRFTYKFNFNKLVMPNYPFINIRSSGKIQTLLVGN
In short: as §1

ETV6 = ETV6 (Homo sapiens, UniProt P41212 1-452)
In short: as §1

ERF = molecular target: T12, ERF (Homo sapiens, UniProt P50548 1-548)
T12 sequence: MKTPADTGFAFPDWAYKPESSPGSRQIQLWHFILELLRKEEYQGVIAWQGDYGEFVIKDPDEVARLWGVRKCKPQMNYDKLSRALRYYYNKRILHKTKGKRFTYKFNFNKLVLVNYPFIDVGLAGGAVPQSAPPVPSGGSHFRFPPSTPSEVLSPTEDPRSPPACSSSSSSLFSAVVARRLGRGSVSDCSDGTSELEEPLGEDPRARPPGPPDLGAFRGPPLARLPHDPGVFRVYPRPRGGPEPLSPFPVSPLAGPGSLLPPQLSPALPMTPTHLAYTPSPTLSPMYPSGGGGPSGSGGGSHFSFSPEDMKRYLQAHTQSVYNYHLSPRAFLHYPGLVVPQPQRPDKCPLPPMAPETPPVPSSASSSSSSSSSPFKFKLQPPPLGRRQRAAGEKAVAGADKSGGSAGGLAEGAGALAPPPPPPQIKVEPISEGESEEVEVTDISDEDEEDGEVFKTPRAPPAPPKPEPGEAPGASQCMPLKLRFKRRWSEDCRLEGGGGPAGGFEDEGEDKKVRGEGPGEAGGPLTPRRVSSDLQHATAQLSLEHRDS
In short: as §1

Sequence of ELF4 (Q99607 whole entry): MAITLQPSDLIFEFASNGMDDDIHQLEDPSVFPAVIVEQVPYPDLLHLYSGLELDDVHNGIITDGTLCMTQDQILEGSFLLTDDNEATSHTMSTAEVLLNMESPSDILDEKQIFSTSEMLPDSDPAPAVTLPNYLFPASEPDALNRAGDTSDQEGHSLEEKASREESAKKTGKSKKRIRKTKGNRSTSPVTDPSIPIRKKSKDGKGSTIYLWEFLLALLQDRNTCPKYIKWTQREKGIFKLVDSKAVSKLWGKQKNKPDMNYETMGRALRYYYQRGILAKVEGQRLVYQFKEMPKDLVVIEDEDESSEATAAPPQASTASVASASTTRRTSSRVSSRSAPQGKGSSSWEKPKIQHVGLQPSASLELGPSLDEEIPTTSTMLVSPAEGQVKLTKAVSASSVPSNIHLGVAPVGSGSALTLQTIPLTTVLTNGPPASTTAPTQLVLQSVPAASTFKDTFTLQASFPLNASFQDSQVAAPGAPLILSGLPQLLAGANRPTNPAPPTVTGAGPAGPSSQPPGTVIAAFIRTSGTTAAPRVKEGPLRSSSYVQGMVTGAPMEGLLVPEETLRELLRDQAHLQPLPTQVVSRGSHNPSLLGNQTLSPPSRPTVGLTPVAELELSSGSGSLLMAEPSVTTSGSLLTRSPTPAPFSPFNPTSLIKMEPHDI
Sequence of ETV6 (P41212 whole entry): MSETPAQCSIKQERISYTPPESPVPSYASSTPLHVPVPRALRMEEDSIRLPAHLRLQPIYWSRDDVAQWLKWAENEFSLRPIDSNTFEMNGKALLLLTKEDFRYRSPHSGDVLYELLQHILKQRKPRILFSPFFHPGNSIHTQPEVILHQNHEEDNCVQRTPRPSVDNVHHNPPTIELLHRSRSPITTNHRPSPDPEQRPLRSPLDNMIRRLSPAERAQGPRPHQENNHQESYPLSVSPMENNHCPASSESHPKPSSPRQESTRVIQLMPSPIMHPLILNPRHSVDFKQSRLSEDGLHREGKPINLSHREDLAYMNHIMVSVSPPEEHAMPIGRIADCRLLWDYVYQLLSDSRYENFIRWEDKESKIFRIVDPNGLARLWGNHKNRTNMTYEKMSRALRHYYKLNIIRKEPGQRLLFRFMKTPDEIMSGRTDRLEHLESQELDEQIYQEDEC
Sequence of ETV5 (P41161 whole entry): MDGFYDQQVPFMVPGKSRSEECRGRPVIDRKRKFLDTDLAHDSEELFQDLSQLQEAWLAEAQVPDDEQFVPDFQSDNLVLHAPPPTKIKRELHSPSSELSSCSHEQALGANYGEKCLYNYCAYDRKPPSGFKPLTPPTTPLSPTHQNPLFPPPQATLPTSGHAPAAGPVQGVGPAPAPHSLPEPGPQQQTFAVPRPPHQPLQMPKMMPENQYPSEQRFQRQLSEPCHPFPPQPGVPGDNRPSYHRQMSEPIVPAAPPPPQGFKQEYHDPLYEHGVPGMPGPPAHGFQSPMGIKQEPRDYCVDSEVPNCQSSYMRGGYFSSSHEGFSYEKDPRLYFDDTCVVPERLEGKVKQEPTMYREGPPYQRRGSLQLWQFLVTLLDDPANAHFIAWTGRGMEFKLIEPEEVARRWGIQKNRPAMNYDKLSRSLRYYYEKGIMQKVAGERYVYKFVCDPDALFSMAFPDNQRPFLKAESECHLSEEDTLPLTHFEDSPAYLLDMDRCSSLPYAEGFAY
Sequence of ETV1 (P50549 whole entry): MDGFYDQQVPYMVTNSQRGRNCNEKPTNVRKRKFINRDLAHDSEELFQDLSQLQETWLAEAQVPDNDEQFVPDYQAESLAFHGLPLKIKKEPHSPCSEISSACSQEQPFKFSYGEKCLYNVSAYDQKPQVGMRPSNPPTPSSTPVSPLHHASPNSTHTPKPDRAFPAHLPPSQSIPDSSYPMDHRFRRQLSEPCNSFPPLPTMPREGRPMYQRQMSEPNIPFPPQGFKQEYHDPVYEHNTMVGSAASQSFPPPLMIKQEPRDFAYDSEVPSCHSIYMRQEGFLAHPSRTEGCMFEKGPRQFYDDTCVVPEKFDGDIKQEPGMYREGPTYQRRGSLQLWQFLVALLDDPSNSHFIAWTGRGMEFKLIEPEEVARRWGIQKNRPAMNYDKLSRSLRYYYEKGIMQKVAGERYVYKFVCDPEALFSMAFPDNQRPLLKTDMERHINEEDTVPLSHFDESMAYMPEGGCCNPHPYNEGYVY

## TGCCCT
FEV
  binding signal: 1.18 fold enrichment (6-mer frequency, TF over GST control)
ETV5
  binding signal: 1.11 fold enrichment (6-mer frequency, TF over GST control)
SPIC
  binding signal: 1.2 fold enrichment (6-mer frequency, TF over GST control)
ELF4
  binding signal: 1.12 fold enrichment (6-mer frequency, TF over GST control)
ELK4
  binding signal: 1.25 fold enrichment (6-mer frequency, TF over GST control)
ETV2
  binding signal: 1.13 fold enrichment (6-mer frequency, TF over GST control)
ELF3
  binding signal: 1.27 fold enrichment (6-mer frequency, TF over GST control)
ETV1
  binding signal: 1.08 fold enrichment (6-mer frequency, TF over GST control)
ETV3L
  binding signal: 1.11 fold enrichment (6-mer frequency, TF over GST control)
ETS2
  binding signal: 1.21 fold enrichment (6-mer frequency, TF over GST control)
SPDEF
  binding signal: 1.15 fold enrichment (6-mer frequency, TF over GST control)
ETV7
  binding signal: 1.08 fold enrichment (6-mer frequency, TF over GST control)
ELF5
  binding signal: 1 fold enrichment (6-mer frequency, TF over GST control)
ETV3
  binding signal: 1.1 fold enrichment (6-mer frequency, TF over GST control)
ETV6
  binding signal: 1.15 fold enrichment (6-mer frequency, TF over GST control)

## GCGTTT
FEV
  binding signal: 1.18 fold enrichment (6-mer frequency, TF over GST control)
ETV5
  binding signal: 1.09 fold enrichment (6-mer frequency, TF over GST control)
SPIC
  binding signal: 1.15 fold enrichment (6-mer frequency, TF over GST control)
ELF4
  binding signal: 1.13 fold enrichment (6-mer frequency, TF over GST control)
ELK4
  binding signal: 1.16 fold enrichment (6-mer frequency, TF over GST control)
ETV2
  binding signal: 1.11 fold enrichment (6-mer frequency, TF over GST control)
ELF3
  binding signal: 1.15 fold enrichment (6-mer frequency, TF over GST control)
ERF
  binding signal: 1.1 fold enrichment (6-mer frequency, TF over GST control)
ETV3L
  binding signal: 1.11 fold enrichment (6-mer frequency, TF over GST control)
ETS2
  binding signal: 1.09 fold enrichment (6-mer frequency, TF over GST control)
ETV7
  binding signal: 1.12 fold enrichment (6-mer frequency, TF over GST control)
ELF5
  binding signal: 1.12 fold enrichment (6-mer frequency, TF over GST control)
ETV3
  binding signal: 1.19 fold enrichment (6-mer frequency, TF over GST control)
ETV6
  binding signal: 1.04 fold enrichment (6-mer frequency, TF over GST control)
